Assay [1] in a line: A CellTox Green Cytotoxicity Assay to monitor cytotoxicity in HepG2 cells - 8 hour (AID 1224890). Further: nearly all actives have a fitted effect of over 45% in size. In outline: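 Fluorescent DNA-binding dye, 600 HepG2 cells/well, 5 h preincubation then compound in DMSO; same plates read at 0–40 h, 37 C.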
A short description of assay [2]: qHTS assay to identify small molecule antagonists of the estrogen receptor alpha (ER-alpha) signaling pathway using the BG1 cell line in the presence of 0.1 nM 17-beta-estradiol - cell viability counter screen (AID 1259241). Further: nearly all actives have a fitted effect of over 40% in size. In outline:
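Following 5 days in phenol red-free medium with charcoal-stripped serum, VM7Luc4E2 cells received test compounds alongside 0.1 nM 17beta-estradiol (final) at 37C for 22 hr. Live cells were then quantified via protease-substrate fluorescence.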
(In general: In qHTS, concentration-response curves come from the screen itself.)

Assay [3] is described as follows: qHTS assay to identify small molecule antagonists of the androgen receptor (AR) signaling pathway using the MDA cell line in the presence of 0.5 nM R1881 - cell viability counter screen (AID 1259242). Further: nearly all actives have a fitted effect of over 45% in size. In outline: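 Human breast carcinoma MDA-kb2 cells, cultured without CO2, receive compounds alongside 0.5 nM (final) R1881 agonist. After 16 hr at 37C, viability is taken as live-cell protease signal.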

A short description of assay [4]: qHTS assay to identify small molecule HDAC inhibitors (AID 1259364).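 Further: wild-type HCT-116 cells with endogenous class I/II HDAC activity; top concentration of the series differs between compounds; nearly all actives have a fitted effect of over 45% in size.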 In outline:
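After a 2 hr compound incubation (37C, 5% CO2), HCT-116 cells seeded at 1,500/well the day before received HDAC-Glo reagent; signal read as luminescence after 30 min at room temperature.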

The nature of assay [5]: qHTS assay to identify small molecule HDAC inhibitors - cell viability counter screen (AID 1259365). Further: series mostly up to about 92 µM; nearly all actives have a fitted effect of over 50% in size. In outline:
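HCT-116 wild-type, overnight attachment; 2hr drug exposure, 37C; CellTiter-Glo luminescent ATP readout after 30min RT.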

Assay [6] can be described thus: qHTS assay to identify small molecule agonists of the sonic hedgehog signaling (Shh) pathway - cell viability counter screen (AID 1259366). Further: nearly all actives have a fitted effect of over 50% in size. Further: potency means the concentration at half of the fitted maximal effect. In outline:
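Compounds in DMSO were pin-transferred onto 3T3 Gli1-Luc cells that had settled 4hr; plates then stood 24hr at 37C and 5% CO2. One hour before the end, CellTiter-Fluor was added and fluorescence recorded.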

Assay [7] in a line: qHTS assay to identify small molecule antagonists of the sonic hedgehog signaling (Shh) pathway - cell viability counter screen (AID 1259367). Further: nearly all actives have a fitted effect of over 55% in size. In outline: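 Cytotoxicity was assessed in parallel with Shh reporter activity by measuring live-cell protease fluorescence (CellTiter-Fluor) in NIH/3T3 cells stably carrying Gli1-Luc, treated with compound under conditioned medium stimulation for 23 hr plus 1 hr reagent incubation.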

Inconclusive results are not listed. Calls of active or inactive are those of the source. The call rests on the fitted dose curve; in most records, active means well fitted curve in the direction sought with a large enough effect in the repeat runs; inconclusive means weak or mixed curves; inactive means no such curve, though single readings can be large; an effect the other way counts as inactive or inconclusive.

On to `CCn1cc[n+](C)c1`, for which the Potency entry in assay [1], in assay [2], in assay [3], in assay [4], in assay [5] and in assay [6] was “inactive” each time. In assay [7], the Potency entry is “inactive”.
With `CCCCc1c(C)nc(NCC)nc1OS(=O)(=O)N(C)C`, the Potency result in assay [1], in assay [2], in assay [3], in assay [4] and in assay [5] was “inactive” throughout. Moreover, the Potency in assay [6] is 30.6 µM (active).
Turning to `CCCCCCCCOC(=O)c1ccc(C(=O)OCCCCCCCC)c(C(=O)OCCCCCCCC)c1`, the Potency entry in assay [1], in assay [2], in assay [3], in assay [4], in assay [5] and in assay [7] was “inactive” in each case.

The record behind these values is PubChem BioAssay (Tox21).
